The text below walks through data of PubChem BioAssay (NCI).

This is part of a sample that, as a whole, favours compounds with a hit. Of some 83,000 tested, about 20% had one in any assay.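 In brief: 96-well plates, 48 h treatment, single concentration, percent growth endpoint.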 Values without a mark were called inactive. Calls of active or inactive are those of the source. Rule for the calls: active = growth percent below 10; inactive = the rest.

Some test systems named below: DU-145 prostate; K-562 leukemia; MDA-MB-231 breast; RXF 393 renal; SF-268 CNS; SF-295 CNS; SF-539 CNS; UACC-257 melanoma; M14 melanoma; HCT-15 colon; HT29 colon; SNB-75 CNS; SNB-19 CNS; U251 CNS; SK-MEL-5 melanoma; UACC-62 melanoma; LOX IMVI melanoma; SK-MEL-28 melanoma; PC-3 prostate.
Holding throughout (experiment): NCI-60 one-dose screen, 48 h (100 = growth as untreated, 0 = no growth, -100 = all killed)
What all share (conditions): 10 µM

As to `COC1=CC(=O)OC(c2ccc(OC)cc2)C1` (stereo not drawn), the growth with DU-145 prostate was 113%; in the experiment on K-562 leukemia, 130%; in the experiment on MDA-MB-231 breast, 100%; in the experiment with RXF 393 renal, 113%; in the experiment on SF-268 CNS, 96.5%; in the experiment with SF-295 CNS, 91.7%. For the same compound, the growth was 104% in the experiment on SF-539 CNS; 104% with UACC-257 melanoma; 122% with M14 melanoma; 121% in the experiment on HCT-15 colon; 110% with HT29 colon; 86.3% in the experiment on SNB-75 CNS. The growth in the experiment on SNB-19 CNS was 104%; with U251 CNS, 117%; in the experiment with SK-MEL-5 melanoma it was 106%; with UACC-62 melanoma, 101%; in the experiment on LOX IMVI melanoma, 94.9%; with SK-MEL-28 melanoma, 123%.
Consider `Clc1ccc(Cc2ccncc2)cc1`, for which the growth is 114% with DU-145 prostate; 111% with K-562 leukemia; 99.5% in the experiment on MDA-MB-231 breast; 110% with RXF 393 renal; 96.2% with SF-268 CNS; 112% with SF-295 CNS. For the same compound, the growth in the experiment with UACC-257 melanoma was 104%; in the experiment on M14 melanoma, 109%; with HCT-15 colon, 104%; with SNB-75 CNS, 89.8%; with SNB-19 CNS it was 98.9%; in the experiment on U251 CNS, 113%. For the same compound, the growth with PC-3 prostate is 103%; in the experiment on SK-MEL-5 melanoma it was 104%; in the experiment on UACC-62 melanoma it was 95.3%; with LOX IMVI melanoma it was 97.9%; with SK-MEL-28 melanoma, 112%.
As to `O=C1c2ccccc2C(=O)N1CCCCNc1ccccc1`, the growth in the experiment on DU-145 prostate is 102%; in the experiment with K-562 leukemia it was 149%; with MDA-MB-231 breast it was 79.6%; in the experiment on RXF 393 renal, 104%; in the experiment on SF-268 CNS, 54.1%; in the experiment with SF-295 CNS, 98%. The growth in the experiment on SF-539 CNS is 74.6%; in the experiment with UACC-257 melanoma, 106%; with M14 melanoma it was 98.9%; with HCT-15 colon, 96.8%; in the experiment on HT29 colon it was 110%; with SNB-75 CNS, 90.8%. The growth in the experiment on SNB-19 CNS is 96.8%; in the experiment on PC-3 prostate it was 75.5%; in the experiment with SK-MEL-5 melanoma it was 105%; with UACC-62 melanoma, 96%; with LOX IMVI melanoma it was 117%; in the experiment on SK-MEL-28 melanoma, 113%.
Turning to `Cc1cc(NC(=O)c2ccc(C)c(Nc3nccc(-c4cccnc4)n3)c2)cc(-n2cnc(C)c2)c1`, the growth in the experiment with DU-145 prostate was 32.3%; with K-562 leukemia it was -36.2% (active); in the experiment on MDA-MB-231 breast, 18.5%; in the experiment with RXF 393 renal it was -3.26% (active); with SF-268 CNS it was 73.3%; in the experiment with SF-295 CNS it was -13.4% (active). The growth in the experiment with SF-539 CNS is 21.1%; in the experiment with UACC-257 melanoma, 87%; in the experiment on M14 melanoma, 30.9%; with HCT-15 colon it was 58.6%; in the experiment with HT29 colon, -18.6% (active); with SNB-75 CNS, -14% (active). For the same compound, the growth in the experiment on SNB-19 CNS was 66.6%; in the experiment with PC-3 prostate, 61.4%; in the experiment with SK-MEL-5 melanoma, 65.7%; with UACC-62 melanoma it was 44.6%; in the experiment with LOX IMVI melanoma, 2.11% (active); with SK-MEL-28 melanoma, 41.5%.
Take `Fc1ccc(C(c2ccc(F)cc2)C(Cl)Cl)cc1`: the growth in the experiment on DU-145 prostate was 104%; with K-562 leukemia, 91.2%; in the experiment on MDA-MB-231 breast it was 92.4%; with RXF 393 renal, 86.9%; in the experiment on SF-268 CNS, 110%; in the experiment on SF-295 CNS it was 105%. The growth in the experiment with SF-539 CNS was 106%; with UACC-257 melanoma, 111%; in the experiment with M14 melanoma, 103%; in the experiment with HCT-15 colon, 104%; with HT29 colon it was 97.7%; in the experiment with SNB-75 CNS, 96.1%. In addition, the growth with SNB-19 CNS is 101%; with PC-3 prostate, 92.2%; in the experiment on SK-MEL-5 melanoma, 101%; in the experiment with UACC-62 melanoma it was 106%; with LOX IMVI melanoma, 96.3%; in the experiment on SK-MEL-28 melanoma, 101%.
With `CC(C)(C)c1nn(-c2ccccc2)c2c1CC1(CN2Cc2ccc(Cl)cc2)C(=O)c2ccccc2C1=O`, the growth is 95.8% with DU-145 prostate; 81.3% with K-562 leukemia; 83.2% in the experiment with MDA-MB-231 breast; 95.3% in the experiment with RXF 393 renal; 89% with SF-268 CNS; 76.1% with UACC-257 melanoma. Further, the growth is 87.1% with M14 melanoma; 88.2% in the experiment with HCT-15 colon; 65.1% with HT29 colon; 120% in the experiment on SNB-75 CNS; 84.5% in the experiment on SNB-19 CNS; 85.7% with U251 CNS. Also, the growth in the experiment with PC-3 prostate is 44.2%; in the experiment with SK-MEL-5 melanoma it was 78.5%; in the experiment with UACC-62 melanoma it was 73.6%; with LOX IMVI melanoma, 81.8%; in the experiment with SK-MEL-28 melanoma, 102%.
On to `O=C(c1ccccc1)N(C(=O)c1ccccc1)N1CCCC1`, for which the growth was 113% with DU-145 prostate; 101% in the experiment with K-562 leukemia; 117% in the experiment with MDA-MB-231 breast; 110% with RXF 393 renal; 98.7% with SF-268 CNS; 104% with SF-295 CNS. Besides, the growth is 99.9% in the experiment on SF-539 CNS; 102% in the experiment on M14 melanoma; 107% in the experiment on HCT-15 colon; 102% with HT29 colon; 87.3% in the experiment on SNB-75 CNS; 107% in the experiment on SNB-19 CNS. In addition, the growth was 88.4% with PC-3 prostate; 98.4% with SK-MEL-5 melanoma; 85.8% in the experiment with UACC-62 melanoma; 90.9% in the experiment with LOX IMVI melanoma; 114% in the experiment with SK-MEL-28 melanoma.
For `CSc1nc(S(C)(=O)=O)nc2[nH]c(=O)[nH]c12`, the growth with DU-145 prostate is 116%; in the experiment on K-562 leukemia it was 108%; with MDA-MB-231 breast, 89.7%; in the experiment on RXF 393 renal, 110%; with SF-268 CNS it was 101%; in the experiment with SF-539 CNS it was 99.1%. For the same compound, the growth was 105% in the experiment with UACC-257 melanoma; 96.7% with M14 melanoma; 94.9% in the experiment on HCT-15 colon; 99.5% in the experiment on HT29 colon; 97% in the experiment with SNB-75 CNS; 99.8% in the experiment on SNB-19 CNS. Also, the growth was 105% in the experiment with U251 CNS; 106% in the experiment with PC-3 prostate; 103% with SK-MEL-5 melanoma; 98.9% with UACC-62 melanoma; 126% with SK-MEL-28 melanoma.
As for `Cc1ccc(NC(=O)N2CCCCC2)cc1[N+](=O)[O-]`, the growth was 108% with DU-145 prostate; 106% with K-562 leukemia; 95.5% in the experiment with MDA-MB-231 breast; 106% with RXF 393 renal; 81.1% in the experiment on SF-268 CNS; 92.6% in the experiment on SF-539 CNS. The growth in the experiment with UACC-257 melanoma was -0.113% (active); with M14 melanoma, 90.8%; in the experiment on HCT-15 colon it was 96%; in the experiment on HT29 colon, 103%; in the experiment on SNB-75 CNS, 90.5%; in the experiment on SNB-19 CNS, 98.4%. The growth with U251 CNS was 101%; in the experiment with PC-3 prostate it was 76.6%; with SK-MEL-5 melanoma it was 103%; with UACC-62 melanoma, 86.7%; in the experiment with LOX IMVI melanoma, 97%; in the experiment on SK-MEL-28 melanoma, 105%.
